PubChem BioAssay (Tox21)
Results filed as inconclusive are left out. Active and inactive are the calls of the source. Unless noted, calls come from the whole dose curve.

How the values were obtained:
[1] = Nuclear factor erythroid 2-related factor 2/antioxidant responsive element (Nrf2/ARE) small molecule agonists: qHTS cell viability counter screen in human keratinocytes (AID 1919968; active = well fitted curve in the direction sought with a large enough effect in the repeat runs; an effect the other way counts as inactive or inconclusive; note: nearly all actives have a fitted effect of over 55% in size; note: potency is the fitted concentration of half-maximal effect)
How it was run: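 KeratinoSens cells (HaCaT keratinocytes stably carrying an ARE-luciferase reporter) were seeded at 1,500 cells/well and rested 5 h at 37 C/5% CO2. They were then exposed to compounds in DMSO for 23 h. Viability was read by CellTiter-Fluor fluorescence after 1 h.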

[2] = biological target: Gonadotropin-releasing hormone receptor (Homo sapiens) (UniProt P30968); experiment: Human gonadotropin-releasing hormone receptor (GnRHR) small molecule agonists, calcium flux assay in GnRHR-HEK293 cells (AID 1920063); note: nearly all actives have a fitted effect of over 35% in size
Gonadotropin-releasing hormone receptor (Homo sapiens), sequence (P30968 whole entry, looked up): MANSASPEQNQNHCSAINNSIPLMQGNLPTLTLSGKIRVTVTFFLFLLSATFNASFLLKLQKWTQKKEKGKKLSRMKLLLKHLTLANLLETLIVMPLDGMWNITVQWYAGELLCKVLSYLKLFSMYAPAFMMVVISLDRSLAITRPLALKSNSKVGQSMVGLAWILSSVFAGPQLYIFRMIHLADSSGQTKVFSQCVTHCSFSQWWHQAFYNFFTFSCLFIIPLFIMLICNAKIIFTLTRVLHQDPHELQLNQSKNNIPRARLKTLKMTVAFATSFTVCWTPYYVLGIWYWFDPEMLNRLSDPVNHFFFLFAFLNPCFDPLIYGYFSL
How it was run: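 HEK293 cells stably expressing human GnRHR were plated 18 h at 37 °C, loaded with calcium dye 1 h at 37 °C, then given compound in agonist mode; fluorescence (Ex/Em 480/540) read kinetically for 3 min at 1 s intervals.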

[3] = biological target: KiSS-1 receptor (Homo sapiens) (UniProt Q969F8); experiment: Human kisspeptin (KISS1R) small molecule agonists, calcium flux assay in KISS1R-HEK293 cells (AID 1920064; active = well fitted curve in the direction sought with a large enough effect in the repeat runs; an effect the other way counts as inactive or inconclusive)
KiSS-1 receptor (Homo sapiens), sequence (Q969F8 whole entry, looked up): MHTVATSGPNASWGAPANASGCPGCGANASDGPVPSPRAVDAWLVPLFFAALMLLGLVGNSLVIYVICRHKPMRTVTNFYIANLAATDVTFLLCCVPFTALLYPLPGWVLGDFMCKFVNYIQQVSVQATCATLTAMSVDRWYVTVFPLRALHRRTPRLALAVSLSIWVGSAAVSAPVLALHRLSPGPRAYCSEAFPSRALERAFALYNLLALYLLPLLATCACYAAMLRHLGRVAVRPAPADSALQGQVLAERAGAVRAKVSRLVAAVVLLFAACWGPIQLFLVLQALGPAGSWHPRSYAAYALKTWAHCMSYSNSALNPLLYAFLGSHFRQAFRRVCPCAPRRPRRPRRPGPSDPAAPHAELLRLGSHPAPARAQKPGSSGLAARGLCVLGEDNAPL
How it was run: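 HEK293 cells stably expressing human KISS1R were plated 18 h at 37 °C, loaded with calcium dye for 1 h at 37 °C, then given compound by pin tool. Fluorescence (Ex/Em 480/540) was read kinetically for 3 min.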

[4] = G protein-coupled receptor (GPCR) small molecule agonists, calcium flux assay: HEK293 wild type cell line counter screen (AID 1920065)
How it was run: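 Cells were plated and cultured 18 h at 37 C/5% CO2, then loaded with calcium dye for 1 h at 37 C. Compounds in DMSO were pin-transferred in agonist mode, and fluorescence (Ex/Em 480/540) was read kinetically for 3 min at 1 s intervals.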

[5] = p53 small molecule agonists, cell-based qHTS assay with human liver microsomes (AID 1963577);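 note: p53 response element beta-lactamase reporter cells with liver microsomes plus NADPH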
How it was run: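 With metabolic activation: human liver microsomes (0.5 mg/mL final) plus NADPH (0.5 mg/mL final) added alongside compounds to p53RE-bla cells; 16 h 37 C exposure; beta-lactamase read by LiveBLAzer fluorescence.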

[6] = p53 small molecule agonists, cell-based qHTS assay with human liver microsomes: qHTS cell viability counter screen (AID 1963579); note: nearly all actives have a fitted effect of over 45% in size
How it was run: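 Metabolic activation used human liver microsomes and NADPH, both 0.5 mg/mL final, over 16 hours at 37 C on p53RE-bla cells (4,000/well). Cytotoxicity measured by CellTiter-Glo luminescence, 30 min at room temperature.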

[7] = p53 small molecule agonists, cell-based qHTS assay with rat liver microsomes: qHTS cell viability counter screen (AID 1963580); note: nearly all actives have a fitted effect of over 45% in size
How it was run: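 In HCT-116 cells carrying a p53 response element-bla reporter, compounds were metabolically activated in situ by rat liver microsomes with NADPH over 16 h. Cell ATP content then served as the cytotoxicity measure.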

[8] = p53 small molecule agonists, cell-based qHTS assay: qHTS cell viability counter screen (AID 1963581); note: nearly all actives have a fitted effect of over 45% in size
How it was run: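 p53RE-bla HCT-116 cells were exposed to compounds for 16 h at 37 C; after the beta-lactamase FRET read in the same wells, CellTiter-Glo was added and luminescence (intracellular ATP) read after 30 min at room temperature.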

[9] = p53 small molecule agonists, cell-based qHTS assay (AID 1963582; active = well fitted activation curve with a large enough effect in the signal ratio in the repeat runs, not every such curve was filed as active; the % refers to the signal ratio)
How it was run: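 p53RE-bla beta-lactamase reporter cells rested 5 h at 37 C/5% CO2, then received compounds in DMSO by pin transfer and were incubated 16 h at 37 C. LiveBLAzer B/G FRET substrate was loaded for 2 h at room temperature before fluorescence reading.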

[10] = biological target: 5-hydroxytryptamine receptor 2A (Homo sapiens) (UniProt P28223); experiment: 5-hydroxytryptamine receptor 2A (HTR2A) small molecule antagonists, cell-based qHTS assay (AID 1963586); note: nearly all actives have a fitted effect of over 45% in size
5-hydroxytryptamine receptor 2A (Homo sapiens), sequence (P28223 whole entry, looked up): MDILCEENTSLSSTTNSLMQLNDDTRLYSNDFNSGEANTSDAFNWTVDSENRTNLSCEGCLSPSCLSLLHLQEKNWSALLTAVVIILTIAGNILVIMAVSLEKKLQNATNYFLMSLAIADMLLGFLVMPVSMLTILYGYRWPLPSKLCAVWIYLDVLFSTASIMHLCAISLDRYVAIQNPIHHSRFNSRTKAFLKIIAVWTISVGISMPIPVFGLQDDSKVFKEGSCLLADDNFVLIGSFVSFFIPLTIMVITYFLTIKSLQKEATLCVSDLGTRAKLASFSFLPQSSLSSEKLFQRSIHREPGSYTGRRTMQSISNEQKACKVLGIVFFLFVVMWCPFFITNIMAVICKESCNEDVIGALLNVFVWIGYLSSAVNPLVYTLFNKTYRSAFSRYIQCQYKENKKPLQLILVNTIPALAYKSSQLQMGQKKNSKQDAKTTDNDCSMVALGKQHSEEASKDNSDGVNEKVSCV
How it was run: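 Antagonist-mode intracellular calcium assay: DOI (4 nM) added after 5 min compound pre-incubation at room temperature to dye-loaded HTR2A-CHO cells. Fluorescence followed for 3 min, sampled every second.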

[11] = biological target: 5-hydroxytryptamine receptor 2A (Homo sapiens) (UniProt P28223); experiment: 5-hydroxytryptamine receptor 2A (HTR2A) small molecule agonists, cell-based qHTS assay (AID 1963587); note: nearly all actives have a fitted effect of over 30% in size
How it was run: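 HTR2A-CHO cells, plated 18 h at 37 C/5% CO2, dye-loaded 1 h at 37 C; compounds in DMSO added by pin tool (agonist mode). Intracellular calcium flux read as kinetic fluorescence on FDSS over 2 min at 1 s intervals.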

[12] = biological target: Muscarinic acetylcholine receptor M1 (Homo sapiens) (UniProt P11229); experiment: Cholinergic receptor muscarinic 1 (CHRM1) small molecule antagonists, cell-based qHTS assay (AID 1963588); note: nearly all actives have a fitted effect of over 40% in size; note: potency is the fitted concentration of half-maximal effect
Muscarinic acetylcholine receptor M1 (Homo sapiens), sequence (P11229 whole entry, looked up): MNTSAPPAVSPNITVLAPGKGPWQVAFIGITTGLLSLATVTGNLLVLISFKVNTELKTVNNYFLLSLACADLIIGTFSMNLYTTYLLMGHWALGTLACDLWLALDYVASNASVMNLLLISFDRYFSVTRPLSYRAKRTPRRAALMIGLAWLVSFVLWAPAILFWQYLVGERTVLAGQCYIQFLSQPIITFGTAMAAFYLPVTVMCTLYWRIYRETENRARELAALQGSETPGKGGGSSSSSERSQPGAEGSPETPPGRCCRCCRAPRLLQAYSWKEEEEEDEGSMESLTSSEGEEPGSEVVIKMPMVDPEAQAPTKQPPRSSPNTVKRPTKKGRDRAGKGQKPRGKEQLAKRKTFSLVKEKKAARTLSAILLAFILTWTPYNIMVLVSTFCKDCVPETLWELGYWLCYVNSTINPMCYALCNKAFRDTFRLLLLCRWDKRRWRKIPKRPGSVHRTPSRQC
How it was run: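 CHRM1-CHO calcium-flux assay, antagonist mode. Cells were seeded 18 h, dye-loaded 1 h at 37 C and given compound for 5 min at RT, then acetylcholine was added at 50nM. FDSS fluorescence was read 3 min; 15 concentrations, three runs.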

[13] = biological target: Muscarinic acetylcholine receptor M1 (Homo sapiens) (UniProt P11229); experiment: Cholinergic receptor muscarinic 1 (CHRM1) small molecule agonists, cell-based qHTS assay (AID 1963589); note: nearly all actives have a fitted effect of over 35% in size
How it was run: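 CHO cells stably expressing human CHRM1, seeded 18 h at 37 C/5% CO2, dye-loaded 1 h at 37 C, then given compound in agonist mode; intracellular calcium fluorescence read kinetically at 1 s intervals. Fifteen concentrations, three independent runs.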

[14] = cAMP Responsive Elements (CRE) small molecule agonists, cell-based qHTS assay (AID 1963590)
How it was run: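 CRE-bla HEK 293T cells in DMEM with 10% dialyzed FBS, NEAA, pyruvate and 25 mM HEPES were plated 18 h at 37 C/5% CO2, then exposed to compounds in DMSO for 3 h before LiveBLAzer B/G FRET substrate addition.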

[15] = cAMP Responsive Elements (CRE) small molecule antagonists, cell-based qHTS assay (AID 1963591; active = well fitted inhibition curve with a large enough effect in the signal ratio in the repeat runs, not every such curve was filed as active; the % refers to the signal ratio)
How it was run: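 CRE-bla HEK293T cells were plated 18 h at 37 °C/5% CO2, pinned with compound in DMSO, then stimulated with NKH477 at 0.25 uM final for 3 h. LiveBLAzer B/G FRET substrate was added and plates incubated 2 h at room temperature.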

[16] = biological target: Beta-2 adrenergic receptor (Homo sapiens) (UniProt P07550); experiment: Adrenergic beta2 receptor (ADRB2) small molecule antagonists, cell-based qHTS assay (AID 1963592); note: series mostly up to about 92 µM; nearly all actives have a fitted effect of over 50% in size
Beta-2 adrenergic receptor (Homo sapiens), sequence (P07550 whole entry, looked up): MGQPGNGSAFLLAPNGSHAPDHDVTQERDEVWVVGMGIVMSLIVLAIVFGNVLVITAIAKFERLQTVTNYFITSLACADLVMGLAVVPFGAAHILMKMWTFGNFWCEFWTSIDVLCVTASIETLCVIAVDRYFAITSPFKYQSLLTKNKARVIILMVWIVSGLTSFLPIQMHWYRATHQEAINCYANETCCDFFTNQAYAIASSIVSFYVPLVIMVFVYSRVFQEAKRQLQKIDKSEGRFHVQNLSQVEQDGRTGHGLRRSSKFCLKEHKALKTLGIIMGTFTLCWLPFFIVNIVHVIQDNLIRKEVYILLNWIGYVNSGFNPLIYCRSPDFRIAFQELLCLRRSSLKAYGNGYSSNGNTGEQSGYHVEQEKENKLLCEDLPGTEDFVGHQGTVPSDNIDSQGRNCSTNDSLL
How it was run: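 Cells (CHO, stable ADRB2 overexpression) incubated 18-20hr at 37C; compounds added from DMSO; agonist mix (1nM isoproterenol, 100uM IBMX, 25uM Ro-20-1724) added; 0.5hr RT; d2-cAMP and anti-cAMP-cryptate added; 1hr RT; 665/615 nm read.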

[17] = biological target: D(2) dopamine receptor (Homo sapiens) (UniProt P14416); experiment: Dopamine D2 receptor (DRD2) small molecule agonists, cell-based qHTS assay (AID 1963594); note: nearly all actives have a fitted effect of over 35% in size
D(2) dopamine receptor (Homo sapiens), sequence (P14416 whole entry, looked up): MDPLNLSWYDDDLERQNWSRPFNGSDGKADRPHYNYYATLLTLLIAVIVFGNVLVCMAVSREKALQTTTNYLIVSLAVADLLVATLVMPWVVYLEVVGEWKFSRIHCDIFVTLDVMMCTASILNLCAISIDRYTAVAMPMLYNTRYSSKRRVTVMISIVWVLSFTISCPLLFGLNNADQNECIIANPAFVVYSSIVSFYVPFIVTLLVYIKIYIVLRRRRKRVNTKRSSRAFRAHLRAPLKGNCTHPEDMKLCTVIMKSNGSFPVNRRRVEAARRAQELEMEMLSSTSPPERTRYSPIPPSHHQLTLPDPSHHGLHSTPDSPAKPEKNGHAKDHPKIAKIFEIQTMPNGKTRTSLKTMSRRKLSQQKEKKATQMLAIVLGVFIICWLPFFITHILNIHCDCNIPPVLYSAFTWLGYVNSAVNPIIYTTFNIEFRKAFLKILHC
How it was run: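 HEK293 cells stably expressing DRD2 were cultured 24 h at 37 C, then given Ro20-1724 (0.1 mM final) and compounds for 10 min at room temperature. NKH477 (200nM) was then added for 30 min. cAMP was read by HTRF.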

[18] = p53 small molecule agonists, cell-based qHTS assay with rat liver microsomes (AID 1963578)
How it was run: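 Metabolic activation by rat liver microsomes and NADPH, each 0.5 mg/mL final, added right after compounds to p53RE-bla reporter cells (4,000/well, plated 5 h earlier). 16 h at 37 C, then LiveBLAzer substrate for 2 h at room temperature in the dark; fluorescence read-out.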

[19] = biological target: Beta-2 adrenergic receptor (Homo sapiens) (UniProt P07550); experiment: Adrenergic beta2 receptor (ADRB2) small molecule agonists, cell-based qHTS assay (AID 1963593);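 note: CHO cells stably overexpressing human ADRB2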
How it was run: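 CHO cells stably over-expressing ADRB2 were plated overnight at 37C, then dosed with compounds plus a stimulation mix containing 100uM IBMX and 25uM Ro-20-1724 for 0.5hr at room temperature. cAMP was measured by HTRF competition, 1hr.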

[20] = biological target: D(2) dopamine receptor (Homo sapiens) (UniProt P14416); experiment: Dopamine D2 receptor (DRD2) small molecule antagonists, cell-based qHTS assay (AID 1963595; active = well fitted inhibition curve with a large enough effect in the signal ratio in the repeat runs, with a control signal flat; the % refers to the signal ratio; note: potency is the fitted concentration of half-maximal effect)
How it was run: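 Human DRD2 antagonist qHTS measuring cAMP by HTRF. The cells are exposed to compound for 10 min, then to NKH477 (200 nM) and quinpirole (12 nM) for 30 min at RT, with Ro20-1724 (0.1 mM) present throughout.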

Measured: Potency

Cc1cccc(C)c1NC(=O)c1cc(S(N)(=O)=O)c(Cl)cc1O
active: [12] 0.0033 µM
inactive: [1] | [2] | [3] | [4] | [5] | [6] | [7] | [8] | [9] | [10] | [11] | [13] | [14] | [15] | [16] | [17]

Nc1cc(Cl)c(O)c(Cl)c1
inactive: [1] | [2] | [3] | [4] | [5] | [18] | [6] | [7] | [8] | [10] | [11] | [12] | [13] | [17]

CCN(CC)CCNC(=O)c1cc(Br)c(N)cc1OC
inactive: [1] | [2] | [3] | [4] | [5] | [18] | [6] | [7] | [9] | [11] | [12] | [13] | [14] | [15] | [16] | [19] | [17]
active: [20] 0.376 µM

Cc1cc(C)n(CO)n1
inactive: [1] | [2] | [3] | [4] | [5] | [18] | [7] | [9] | [10] | [11] | [12] | [13] | [14] | [15] | [16] | [19] | [17] | [20]

ClC(Cl)(Br)Br
inactive: [1] | [2] | [3] | [4] | [5] | [18] | [6] | [7] | [8] | [10] | [11] | [12] | [13] | [14] | [15] | [16] | [17]

Cc1cccc(C)c1NC(=O)c1ccc(N)cc1
inactive: [1] | [2] | [3] | [4] | [5] | [18] | [8] | [9] | [10] | [11] | [12] | [13] | [15] | [16] | [17] | [20]

CC1=C(C)C(=O)C(C(CCCCCC(=O)O)c2ccccc2)=C(C)C1=O (configuration not stated)
inactive: [1] | [2] | [3] | [4] | [5] | [18] | [7] | [8] | [9] | [10] | [12] | [13] | [16] | [17] | [20]

CC(=O)[C@H]1CC[C@H]2[C@@H]3C=CC4=CC(=O)CC[C@@]4(C)[C@@H]3CC[C@]12C
inactive: [1] | [2] | [3] | [4] | [5] | [18] | [6] | [8] | [9] | [10] | [11] | [13] | [15] | [16] | [19] | [17] | [20]

c1cc(N(CC2CO2)CC2CO2)ccc1Cc1ccc(N(CC2CO2)CC2CO2)cc1 (configuration not stated)
inactive: [2] | [3] | [4] | [5] | [18] | [6] | [7] | [8] | [11] | [13] | [16] | [17] | [20]
active: [1] 43.3 µM

Cc1c[nH]c2ccccc12
inactive: [1] | [2] | [3] | [4] | [5] | [18] | [7] | [8] | [9] | [10] | [11] | [12] | [13] | [14] | [15] | [19] | [20]

Cc1ccccc1C(=O)Nc1ccc(C(=O)N2CCCC(N(C)C)c3ccccc32)cc1 (configuration not stated)
inactive: [1] | [2] | [3] | [4] | [5] | [18] | [6] | [7] | [10] | [11] | [12] | [13] | [16] | [19] | [17] | [20]

COCCOCC(OC)OC
inactive: [1] | [2] | [3] | [4] | [5] | [18] | [6] | [8] | [10] | [11] | [12] | [13] | [14] | [15] | [16] | [17] | [20]

CNC(=O)c1cc(Oc2ccc(NC(=O)Nc3ccc(Cl)c(C(F)(F)F)c3)cc2)ccn1
inactive: [2] | [3] | [4] | [5] | [18] | [7] | [8] | [11] | [12] | [13] | [16] | [17] | [20]
active: [1] 26.6 µM

COc1cc(CNC(=O)CCCC/C=C/C(C)C)ccc1O
inactive: [1] | [2] | [3] | [4] | [5] | [18] | [6] | [8] | [9] | [14] | [15] | [16] | [17]

CC[C@H]1OC(=O)[C@H](C)[C@@H](O[C@H]2C[C@@](C)(OC)[C@@H](O)[C@H](C)O2)[C@H](C)[C@@H](O[C@@H]2O[C@H](C)C[C@H](N(C)C)[C@H]2O)[C@](C)(OC)C[C@@H](C)C(=O)[C@H](C)[C@@H](O)[C@]1(C)O
inactive: [1] | [2] | [3] | [4] | [5] | [18] | [6] | [7] | [8] | [9] | [14] | [16] | [19] | [17]
